From PubChem BioAssay (NCI) come the findings set out here.

The panel holds about 79,000 compounds, 15% with a hit somewhere; the sample as a whole holds those more often. A number with no mark means an inactive call. The source made the active and inactive calls. Rule as the data show it: active = growth inhibition above about 70%; inactive = the rest.

Assay [1] is described as follows: NCI Yeast Anticancer Drug Screen. Data for the rad50 strain (AID 155).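 Also: 0% = growth of vehicle-only cultures of the same strain.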 The conditions noted are these: S. cerevisiae rad50 strain growth inhibition, active compounds read high. In outline: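 Cells are treated with compound, grown, and their growth is then scored against vehicle-only cultures of the same repair-deficient yeast strain.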
Assay [2] is described as follows: NCI Yeast Anticancer Drug Screen. Data for the mec2-1 strain (AID 157). The conditions noted are these: S. cerevisiae mec2-1 strain, active compounds read high. An outline of the steps:
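Growth inhibition is read against vehicle-treated controls after compound exposure of the mec2-1 yeast strain, which is defective in DNA damage repair or cell cycle control.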

The nature of assay [3]: NCI Yeast Anticancer Drug Screen. Data for the sgs1 mgt1 strain (AID 161).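 Also: 0% = growth of cultures given vehicle only.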 To be noted: S. cerevisiae sgs1 mgt1 strain, active compounds read high. In outline:
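Compounds are added to genetically altered yeast, and growth is compared with cultures given vehicle alone to give percent inhibition.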

A short description of assay [4]: NCI Yeast Anticancer Drug Screen. Data for the cln2 rad14 strain (AID 165).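 Also: 0% = growth equal to vehicle treated cultures.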 To be noted: S. cerevisiae cln2 rad14 strain, active compounds read high. An outline of the steps: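 Growth inhibition, relative to vehicle-treated controls, is the read-out. The test organism is a yeast strain with defined genetic alterations, cln2 rad14.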
Assay [5] is described as follows: NCI Yeast Anticancer Drug Screen. Data for the bub3 strain (AID 167). To be noted: S. cerevisiae bub3 mutant strain, active compounds read high. In outline:
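Part of a panel of yeast mutants defective in DNA damage repair or cell cycle regulation. Each strain is grown with compound, and inhibition is calculated relative to solvent-treated cultures.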

Assay [6] in a line: NCI Yeast Anticancer Drug Screen. Data for the mlh1 rad18 strain (AID 175). To be noted: S. cerevisiae mlh1 rad18 strain growth inhibition, active compounds read high. In outline: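 Cells of a genetically altered yeast strain, deficient in DNA damage repair, were treated with compound. Their growth was then compared with that of vehicle-treated cultures to give inhibition.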
The mark [7] stands for this setting: at 5.0 µM (retest, dose inferred, filed as 0.5).
Setting [8] is: at 50.0 µM (retest, dose inferred, filed as 5.0).

As for `CC(C)=C1C=C2CCC3C(C)(C(=O)O)CCCC3(C)C2CC1` (configuration not stated) (tested in a mixture with another compound), the growth inhibition is -4% in assay [1] (setting [7]); 90% (active) in assay [1] (setting [8]); 72.5% (active) in assay [1] (at 50.0 µM); -5% in assay [2] (setting [7]); 61% in assay [2] (setting [8]); 40.1% in assay [2] (at 50.0 µM). The growth inhibition is -5% in assay [3] (setting [7]); 48% in assay [3] (setting [8]); 59.4% in assay [3] (at 50.0 µM); -5% in assay [4] (setting [7]); 47% in assay [4] (setting [8]); 20.3% in assay [4] (at 50.0 µM). Besides, the growth inhibition is -7% in assay [5] (setting [7]); 98% (active) in assay [5] (setting [8]); 38.8% in assay [5] (at 50.0 µM); -1% in assay [6] (setting [7]); 76% (active) in assay [6] (setting [8]); 60.8% in assay [6] (at 50.0 µM).

`CC(=O)Oc1cccc2c1C(=O)C(Br)(Br)CCC2`: the growth inhibition in assay [1] (setting [7]) was 91% (active); in assay [1] (setting [8]), 99% (active); in assay [1] (at 50.0 µM), 92.1% (active); in assay [2] (setting [7]), 100% (active); in assay [2] (setting [8]) it was 99% (active); in assay [2] (at 50.0 µM), 87% (active). The growth inhibition in assay [3] (setting [7]) was 92% (active); in assay [3] (setting [8]) it was 99% (active); in assay [3] (at 50.0 µM) it was 88.5% (active); in assay [4] (setting [7]), 52%; in assay [4] (setting [8]), 99% (active); in assay [4] (at 50.0 µM), 89.4% (active). The growth inhibition is 99% (active) in assay [5] (setting [7]); 99% (active) in assay [5] (setting [8]); 90% (active) in assay [5] (at 50.0 µM); 99% (active) in assay [6] (setting [7]); 99% (active) in assay [6] (setting [8]); 93.2% (active) in assay [6] (at 50.0 µM).

Take `c1ccc(CN2CCC3(CC2)SSC2(CCN(Cc4ccccc4)CC2)SS3)cc1`: the growth inhibition in assay [1] (setting [7]) is 0%; in assay [1] (setting [8]), 34%; in assay [1] (at 50.0 µM), 73.1% (active); in assay [2] (setting [7]), 14%; in assay [2] (setting [8]) it was -3%; in assay [2] (at 50.0 µM) it was 24.4%. In addition, the growth inhibition in assay [3] (setting [7]) is 5%; in assay [3] (setting [8]), 35%; in assay [3] (at 50.0 µM), 30.9%; in assay [4] (setting [7]), 31%; in assay [4] (setting [8]), 21%; in assay [4] (at 50.0 µM), 29.8%. Further, the growth inhibition is 16% in assay [5] (setting [7]); 18% in assay [5] (setting [8]); 42.2% in assay [5] (at 50.0 µM); 7% in assay [6] (setting [7]); 19% in assay [6] (setting [8]); 45.9% in assay [6] (at 50.0 µM).

With `CCCCSc1nc2c([nH]1)c(=S)n(C)c(=S)n2C`, the growth inhibition in assay [1] (setting [7]) is 2%; in assay [1] (setting [8]), 80% (active); in assay [1] (at 50.0 µM) it was 63.5%; in assay [2] (setting [7]), 20%; in assay [2] (setting [8]), 91% (active); in assay [2] (at 50.0 µM), 82% (active). Also, the growth inhibition is 12% in assay [3] (setting [7]); 67% in assay [3] (setting [8]); 55.5% in assay [3] (at 50.0 µM); -5% in assay [4] (setting [7]); 85% (active) in assay [4] (setting [8]); 69.7% in assay [4] (at 50.0 µM). In addition, the growth inhibition in assay [5] (setting [7]) is -12%; in assay [5] (setting [8]), 92% (active); in assay [5] (at 50.0 µM), 66.3%; in assay [6] (setting [7]), -7%; in assay [6] (setting [8]), 86% (active); in assay [6] (at 50.0 µM), 81.2% (active).

As for `COc1c(O)cc(C=O)cc1[N+](=O)[O-]`, the growth inhibition was -7% in assay [1] (setting [7]); 14% in assay [1] (setting [8]); 7.3% in assay [1] (at 50.0 µM); 1% in assay [2] (setting [7]); 12% in assay [2] (setting [8]); 2.15% in assay [2] (at 50.0 µM). For the same molecule, the growth inhibition was -1% in assay [3] (setting [7]); 11% in assay [3] (setting [8]); 40.3% in assay [3] (at 50.0 µM); 4% in assay [4] (setting [7]); 20% in assay [4] (setting [8]); 69.2% in assay [4] (at 50.0 µM). The growth inhibition in assay [5] (setting [7]) is -1%; in assay [5] (setting [8]), 1%; in assay [5] (at 50.0 µM), -9.85%; in assay [6] (setting [7]), -4%; in assay [6] (setting [8]) it was 14%; in assay [6] (at 50.0 µM), 8.1%.

For `CCc1cc2c(cc1O)CC[C@@H]1[C@@H]2CC[C@]2(C)[C@@H](O)CC[C@@H]12`, the growth inhibition in assay [1] (setting [7]) was 31%; in assay [1] (setting [8]), 96% (active); in assay [1] (at 50.0 µM) it was 88% (active); in assay [2] (setting [7]), -10%; in assay [2] (setting [8]), 99% (active); in assay [2] (at 50.0 µM) it was 92% (active). Also, the growth inhibition was -17% in assay [3] (setting [7]); 96% (active) in assay [3] (setting [8]); 89.3% (active) in assay [3] (at 50.0 µM); 9% in assay [4] (setting [7]); 97% (active) in assay [4] (setting [8]); 91% (active) in assay [4] (at 50.0 µM). Further, the growth inhibition in assay [5] (setting [7]) was -39%; in assay [5] (setting [8]) it was 98% (active); in assay [5] (at 50.0 µM) it was 49.5%; in assay [6] (setting [7]), 3%; in assay [6] (setting [8]), 97% (active); in assay [6] (at 50.0 µM) it was 85.2% (active).

In the case of `S=C(Nc1ccccc1)NC1CC2C=CC1CC2` (configuration not stated), the growth inhibition in assay [1] (setting [7]) was -9%; in assay [1] (setting [8]), -4%; in assay [1] (at 50.0 µM), -5%; in assay [2] (setting [7]), -11%; in assay [2] (setting [8]), -12%; in assay [2] (at 50.0 µM) it was 7.2%. Also, the growth inhibition is -4% in assay [3] (setting [7]); 2% in assay [3] (setting [8]); 1.6% in assay [3] (at 50.0 µM); -23% in assay [4] (setting [7]); -11% in assay [4] (setting [8]); 31.6% in assay [4] (at 50.0 µM). Further, the growth inhibition was -4% in assay [5] (setting [7]); 0% in assay [5] (setting [8]); 19.6% in assay [5] (at 50.0 µM); -4% in assay [6] (setting [7]); -13% in assay [6] (setting [8]); 13.2% in assay [6] (at 50.0 µM).

Turning to `Fc1ccc(NC(=S)SCc2ccccc2)cc1F`, the growth inhibition in assay [1] (setting [7]) was 4%; in assay [1] (setting [8]) it was 89% (active); in assay [1] (at 50.0 µM), 97.3% (active); in assay [2] (setting [7]) it was 2%; in assay [2] (setting [8]), 92% (active); in assay [2] (at 50.0 µM) it was 99% (active). For the same molecule, the growth inhibition was 5% in assay [3] (setting [7]); 94% (active) in assay [3] (setting [8]); 99.2% (active) in assay [3] (at 50.0 µM); -6% in assay [4] (setting [7]); 81% (active) in assay [4] (setting [8]); 92.5% (active) in assay [4] (at 50.0 µM). Further, the growth inhibition in assay [5] (setting [7]) was 6%; in assay [5] (setting [8]), 95% (active); in assay [5] (at 50.0 µM), 89.8% (active); in assay [6] (setting [7]), 0%; in assay [6] (setting [8]) it was 97% (active); in assay [6] (at 50.0 µM), 99.2% (active).

With `O=C(C=P(c1ccccc1)(c1ccccc1)c1ccccc1)c1ccccc1-c1ccccc1C(=O)C=P(c1ccccc1)(c1ccccc1)c1ccccc1`, the growth inhibition is 98% (active) in assay [1] (setting [7]); 92% (active) in assay [1] (setting [8]); 87.9% (active) in assay [1] (at 50.0 µM); 99% (active) in assay [2] (setting [7]); 92% (active) in assay [2] (setting [8]); 90.8% (active) in assay [2] (at 50.0 µM). The growth inhibition in assay [3] (setting [7]) was 99% (active); in assay [3] (setting [8]), 87% (active); in assay [3] (at 50.0 µM), 90.5% (active); in assay [4] (setting [7]), 97% (active); in assay [4] (setting [8]), 93% (active); in assay [4] (at 50.0 µM) it was 88.5% (active). Moreover, the growth inhibition in assay [5] (setting [7]) was 99% (active); in assay [5] (setting [8]), 93% (active); in assay [5] (at 50.0 µM), 88.2% (active); in assay [6] (setting [7]) it was 95% (active); in assay [6] (setting [8]), 88% (active); in assay [6] (at 50.0 µM) it was 90.4% (active).
